The record followed here is PubChem BioAssay (NCI).

This test can be described thus: NCI Yeast Anticancer Drug Screen. Data for the mlh1 strain (AID 171).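 Further: 0% = growth of vehicle-treated control cultures of the same strain.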 Particulars: S. cerevisiae mlh1 strain growth inhibition, stronger effect = higher value. Here is the method: Growth inhibition of yeast strains with defined genetic alterations is measured as a screen for potential anti-cancer activity. Selected strains with alterations in DNA damage repair or cell cycle control were exposed to compounds and growth inhibition was measured relative to vehicle treated controls. The strain used in this assay is mlh1

This is part of a sample that, as a whole, favours compounds with a hit. Of some 79,000 tested, about 15% had one in any assay. A number with no mark means an inactive call. Calls of active or inactive are those of the source. No stated cut-off is given here; in the data, active means growth inhibition above about 70%; inactive means the rest.

In the case of `CCCCCCSc1nc(COC(=O)NC)c(COC(=O)NC)n1C`, the growth inhibition runs as follows: (at 1.2 µM) -1%; (at 3.7 µM) 0%; (at 11.0 µM) -2%; (at 33.0 µM) 32%; (at 100.0 µM) 99% (active).

Regarding `CN(C)Cc1cccc(CN(C)C)[c]1[Sn]([Br])([c]1ccccc1)[c]1ccccc1`, the growth inhibition reads like this: (at 1.2 µM) -2%; (at 3.7 µM) 23%; (at 11.0 µM) 37%; (at 33.0 µM) 60%; (at 100.0 µM) 96% (active).

As to `C/C(=N\NC(=S)NNC(=S)N(C)c1ccccc1)c1ccccn1`, the growth inhibition was 21% (at 1.2 µM); 41% (at 3.7 µM); 97% (active) (at 11.0 µM); 98% (active) (at 33.0 µM); 83% (active) (at 100.0 µM).

For the molecule `CCn1ncc(N=O)c1N`, the growth inhibition is 3% (at 1.2 µM); 5% (at 3.7 µM); 20% (at 11.0 µM); 35% (at 33.0 µM); 53% (at 100.0 µM).

In the case of `CC(=O)C1=C(O)C2(C)c3c(O)c(C)c(O)c(C(C)=O)c3OC2(Sc2ccccc2)CC1=O` (stereo not given), the growth inhibition runs as follows: (at 1.2 µM) 3%; (at 3.7 µM) 23%; (at 11.0 µM) 25%; (at 33.0 µM) 38%; (at 100.0 µM) 83% (active).

For the molecule `N#C/C(=C1C=C(Br)/C(=N\O)C=C\1Cl)c1cccc2ccccc12`, the growth inhibition (at 1.2 µM) was -37%; the growth inhibition (at 3.7 µM) was -11%; the growth inhibition (at 11.0 µM) is 58%; the growth inhibition (at 33.0 µM) is 79% (active); the growth inhibition (at 100.0 µM) is 94% (active).

`C/C(=N\NC(=S)NC1CCCC1)c1ccccn1`: the growth inhibition reads like this: (at 1.2 µM) -3%; (at 3.7 µM) 71% (active); (at 11.0 µM) 98% (active); (at 33.0 µM) 98% (active); (at 100.0 µM) 98% (active).

For `Cn1ncc2cc3c(Nc4ccc(Cl)cc4)cccc3nc21`, the growth inhibition by setting is: (at 1.2 µM) 0%; (at 3.7 µM) -4%; (at 11.0 µM) -2%; (at 33.0 µM) -2%; (at 100.0 µM) 26%.
